Screening results: PubChem BioAssay, National Center for Advancing Translational Sciences (NCATS)
Pol iota inh: inhibitors of human DNA polymerase iota; Q9UNA4; Pol iota fluorescent replication assay, 10 min; Potency, µM (highest dose often 115 µM), hits mostly inhibitors; 1% of 390,000 active; AID 588590
Target sequence (Q9UNA4 whole entry, looked up): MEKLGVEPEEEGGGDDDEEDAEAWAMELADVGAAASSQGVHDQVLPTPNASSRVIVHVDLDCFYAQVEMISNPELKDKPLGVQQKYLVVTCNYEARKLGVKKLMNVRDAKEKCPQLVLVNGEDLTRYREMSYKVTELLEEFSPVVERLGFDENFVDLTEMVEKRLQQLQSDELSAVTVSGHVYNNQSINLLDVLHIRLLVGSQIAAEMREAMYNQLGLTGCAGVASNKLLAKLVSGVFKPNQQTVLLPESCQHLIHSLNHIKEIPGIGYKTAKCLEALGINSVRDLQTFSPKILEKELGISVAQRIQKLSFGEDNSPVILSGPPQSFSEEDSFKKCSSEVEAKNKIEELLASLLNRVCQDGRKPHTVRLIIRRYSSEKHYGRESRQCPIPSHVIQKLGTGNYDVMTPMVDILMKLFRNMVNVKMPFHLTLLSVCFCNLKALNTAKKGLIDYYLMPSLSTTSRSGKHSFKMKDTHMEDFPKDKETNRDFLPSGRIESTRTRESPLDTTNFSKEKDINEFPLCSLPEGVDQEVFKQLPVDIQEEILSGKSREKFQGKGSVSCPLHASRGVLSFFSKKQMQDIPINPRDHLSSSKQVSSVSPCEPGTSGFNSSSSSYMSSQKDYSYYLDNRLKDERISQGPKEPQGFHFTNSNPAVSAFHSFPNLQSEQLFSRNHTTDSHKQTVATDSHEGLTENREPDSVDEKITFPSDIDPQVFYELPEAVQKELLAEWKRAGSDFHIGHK
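Pol iota at 10 nM preincubated 15 min with compounds at room temperature; reaction started with fluorescent substrate, 50 nM final. Fluorescence read kinetically at 0 and 10 min; buffer-only wells as negative control.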
Pol kappa inh-1: DNA polymerase kappa (human) inhibition | 0.53% of 400,000 active | purified Pol kappa, fluorescent DNA synthesis assay, 10 min | Potency, µM (series often up to 107 µM), most hits filed as inhibitors | Q9UBT6
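10 nM Pol kappa preincubated 15 min at room temperature with compounds, then reaction started with substrate at 50 nM final. Fluorescence read kinetically at 0 and 10 min; buffer-only wells served as negative control.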
Pol beta inh: blocks human DNA polymerase beta activity; Potency, µM (top dose mostly 114 µM), hits mostly inhibitors; Pol beta primer extension/strand displacement, fluorescence kinetic; 1.3% of 340,000 active
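Preincubation: enzyme (10 nM) with compound, 15 min, RT. Reaction: substrate added to 50 nM final. Reads: 0 and 10 min. Analysis: normalized, Hill fit.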
Pol eta inh-1: inhibitors of human DNA polymerase eta; Q9Y253; recombinant Pol eta, fluorescent DNA replication assay; Potency, µM (doses to about 114 µM), usual class: inhibitors; 1.2% of 390,000 active; AID 588591
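Pol eta at 10 nM preincubated with compounds 15 min at room temperature; reaction started with fluorescent substrate (50 nM final) and read kinetically at 0 and 10 min.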
WRN inhibitor: WRN helicase (human) inhibition; Q14191; Potency, µM (highest dose often 114 µM), most hits filed as inhibitors; WRN helicase unwinding, fluorescent forked duplex, kinetic; 0.46% of 360,000 active; AID 651768; note: nearly all actives have a fitted effect of over 55% in size
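WRN at 20 nM final was preincubated with compound for 15 min at room temperature; reaction started with 100 nM forked duplex oligonucleotide carrying fluorophore and quencher plus 2 mM ATP (final). Unwinding followed kinetically by red fluorescence (ex 525/em 598 nm).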
FEN1 inh: inhibitors of human flap endonuclease 1; P39748; Potency, µM (top dose mostly 114 µM), usual class: inhibitors; Recombinant FEN1 flap cleavage, fluorescence, 15 min; AID 588795; 0.35% of 390,000 active; note: nearly all actives have a fitted effect of over 65% in size
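Recombinant FEN1 (10 nM) was preincubated with pin-transferred compounds for 15 min at room temperature, then flap DNA substrate (50 nM final) was added. Plates were read at 0 and 15 min, and normalized concentration–response data were fitted to a four-parameter Hill equation.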
Pol kappa inh-2: confirmation of human DNA polymerase kappa inhibitors | shares compounds with Pol eta inh-1 | purified Pol-kappa, fluorescent strand-displacement substrate | Potency, µM, actives largely listed as inhibitors | 76% of 920 active
Pol eta inh-2: Pol eta (human) inhibition, cherry-pick confirmation; shares compounds with Pol eta inh-1; Pol eta primer extension, TAMRA/BHQ fluorescence, 10 min; Potency, µM, usual class: inhibitors; 64% of 2,600 active
Each line names hits and unclear results; the compound was inactive in the other large screens (follow-up assays come after a bar, where shown); ! = not confirmed by another sample. In the library only some 2.4% were active in any assay of this set; here they are far more common. Calls come from the whole dose curve; as a rule, active = well fitted curve in the direction sought with a large enough effect; inconclusive = small, poorly fitted or top-dose-only effect, or another doubt; inactive = no such curve, though single readings can be large; an effect the other way counts as inactive or inconclusive.

CC1CCC(N2CC(=O)N(C3CCCC3)C(c3ccc(Cl)cc3)C2=O)CC1 (configuration not stated)	none (no result: WRN inhibitor)
CN(CC(=O)Nc1ccc(F)cc1)C(=O)c1cc(-c2ccco2)nc2ccccc12	Pol iota inh 16µM, Pol kappa inh-1 inconclusive, Pol eta inh-1 40µM, WRN inhibitor inconclusive (no result: Pol beta inh) | Pol eta inh-2 inconclusive
O=C(Cn1cc(C(F)(F)F)ccc1=O)Nc1ccc(N2CCOCC2)cc1	none
COC(=O)c1ccc(NS(=O)(=O)c2ccc3[nH]c(=O)oc3c2)cc1	Pol iota inh 45µM, Pol kappa inh-1 inconclusive, Pol beta inh 35µM, Pol eta inh-1 25µM | Pol eta inh-2 inconclusive
COC(=O)c1scc(-c2ccc(C)cc2)c1S(=O)(=O)Nc1cc(OC)c(OC)c(OC)c1	none (no result: WRN inhibitor)
CCC12CN3CC(C)(CN(C1)C3c1c[nH]c3ccccc13)C2=O (configuration not stated)	none (no result: WRN inhibitor)
CCOc1ccc(NS(=O)(=O)c2ccc3[nH]cc(C(=O)NCc4ccco4)c(=O)c3c2)cc1	Pol iota inh inconclusive, Pol beta inh 22µM, Pol eta inh-1 79µM (no result: WRN inhibitor) | Pol kappa inh-2 inconclusive
Cc1cccc(N(CC(O)Cn2c3ccccc3c3ccccc32)S(=O)(=O)c2ccc(F)cc2)c1 (configuration not stated)	Pol iota inh inconclusive (no result: WRN inhibitor)
CC1=NOC(=O)/C1=C\c1ccc(-c2ccc(Br)cc2C(=O)O)o1	Pol iota inh inconclusive, Pol kappa inh-1 79µM, Pol beta inh 13µM, Pol eta inh-1 40µM, WRN inhibitor 50µM | Pol kappa inh-2 34
C=CCN(C)CCCCCCOc1ccc(C(=O)c2ccc(Br)cc2)c(F)c1	none (no result: Pol beta inh, Pol eta inh-1, WRN inhibitor)
COc1cc(/C=C2\C(C)=C(C#N)c3nc(N)c(C#N)c(C)c32)ccc1OCC(=O)O	Pol eta inh-1 22µM, FEN1 inh inconclusive | Pol eta inh-2 38
CNc1cncc(-c2cccc(OC)c2F)n1	none (no result: Pol iota inh, Pol kappa inh-1, Pol beta inh, Pol eta inh-1, FEN1 inh)
COc1cc(Cl)c(C)cc1NC(=O)c1ccc2c(SCC(=O)O)c3c(nc2c1)CCCC3	Pol beta inh 20µM!, Pol eta inh-1 50µM! | Pol kappa inh-2 75 | Pol eta inh-2 inconclusive
COc1ccccc1/C=C1\S/C(=N/NC(=O)c2cccc(Br)c2)NC1=O	Pol eta inh-1 40µM, WRN inhibitor inconclusive | Pol eta inh-2 inconclusive
COCCCn1c(Cc2csc(Nc3cccc(Cl)c3)n2)nnc1SCC(=O)OC	Pol iota inh 22µM, Pol kappa inh-1 40µM, Pol beta inh 25µM, Pol eta inh-1 20µM | Pol kappa inh-2 17 | Pol eta inh-2 38
Cc1oc2c(cc(NS(=O)(=O)c3ccc(C(C)C)cc3)c3ccccc32)c1C(=O)O	Pol iota inh inconclusive, Pol kappa inh-1 inconclusive, Pol beta inh 50µM!, Pol eta inh-1 45µM, FEN1 inh inconclusive | Pol kappa inh-2 inconclusive | Pol eta inh-2 inconclusive
CC1=NOC(=O)/C1=C\c1ccc(-c2ccc(Br)cc2)o1	Pol iota inh inconclusive, Pol beta inh 32µM, Pol eta inh-1 20µM, WRN inhibitor inconclusive, FEN1 inh inconclusive | Pol eta inh-2 85
O=C(c1ccc2c(c1)N(Cc1cccc(F)c1)C(=O)c1ccccc1S2)N1CCCC1	Pol iota inh 79µM, Pol beta inh 40µM, Pol eta inh-1 79µM (no result: WRN inhibitor) | Pol kappa inh-2 inconclusive | Pol eta inh-2 inconclusive
COc1cccc2cc(-c3csc(CCn4nc(C)cc4C)n3)c(=O)oc12	Pol eta inh-1 inconclusive
O=C(O)c1cc(-c2ccc(/C=N/Nc3ccc([N+](=O)[O-])cn3)o2)ccc1Cl	Pol iota inh inconclusive, Pol beta inh inconclusive, WRN inhibitor inconclusive | Pol kappa inh-2 75 | Pol eta inh-2 85
Cc1cc(C)n(CCc2nc(-c3cccs3)cs2)n1	none
CCOC(=O)c1ccc(NS(=O)(=O)c2cc(-c3onc(C)c3C)ccc2C)cc1	none (no result: WRN inhibitor)
CCNc1ncc2nc(-c3cn(C)c4ccccc34)c(=O)n(Cc3cccc(OC)c3)c2n1	none (no result: Pol iota inh, Pol beta inh, Pol eta inh-1, WRN inhibitor, FEN1 inh)
COc1cc(/C=C2\SC(=O)NC2=O)ccc1Oc1ccc([N+](=O)[O-])cc1[N+](=O)[O-]	Pol iota inh inconclusive, Pol kappa inh-1 inconclusive, Pol beta inh 89µM, Pol eta inh-1 50µM, FEN1 inh inconclusive | Pol eta inh-2 inconclusive
CCc1ccc(NS(=O)(=O)c2ccc3[nH]cc(C(=O)N(C)Cc4ccco4)c(=O)c3c2)cc1	Pol iota inh inconclusive, Pol beta inh 45µM!, Pol eta inh-1 89µM | Pol eta inh-2 inconclusive
CCc1ccc(NS(=O)(=O)c2ccc3[nH]cc(C(=O)NC4CCCC4)c(=O)c3c2)cc1	Pol iota inh 89µM, Pol kappa inh-1 inconclusive, Pol beta inh 50µM, Pol eta inh-1 inconclusive (no result: WRN inhibitor) | Pol kappa inh-2 inconclusive
CC(C)C(=O)Nc1ccc(/C=C2\C=Cc3ccccc32)cc1	none (no result: Pol beta inh, Pol eta inh-1, WRN inhibitor)
CN(C)C(=O)C#Cc1ccccc1	none
CCCCN(CCCN)c1ccc(Br)cn1	none (no result: Pol beta inh, Pol eta inh-1, WRN inhibitor)
O=S(=O)(Nc1ccc(-c2ccc(N3CCCC3)nn2)cc1)c1ccc(OC(F)(F)F)cc1	none (no result: WRN inhibitor)
O=C(O)CN1C(=O)/C(=C/c2ccc(SCc3ccccc3)o2)SC1=S	Pol iota inh inconclusive, Pol kappa inh-1 79µM, Pol beta inh 3.5µM, Pol eta inh-1 18µM, WRN inhibitor inconclusive | Pol eta inh-2 76
CN(C)c1ccc(C(=S)Nc2ccccc2)cc1	none
